# Cycloheximide cs – Cycloheximide Counterscreen for Small Molecule Inhibitors of Shiga Toxin; cell reporter, cycloheximide protein synthesis inhibition counterscreen; max response, %; hit rate 12% among 300,000; in the data active = max response mostly above about 13%, no sharp cut-off; inactive = mostly below about 14%; also: read at 38.3 µM for the half of the compounds with a filed dose; 0% is about no effect
# Shiga inhibitor – A qHTS for Small Molecule Inhibitors of Shiga Toxin. hit rate 9.2% among 290,000. inhibition, % at 38.7 µM. AID 2315, 2010. Vero cells, Shiga toxin protein synthesis inhibition reporter; in the data active = inhibition mostly above about 28%, no sharp cut-off; inactive = mostly below about 43%; also: 0% is about no effect
# RE007 growth inh – qHTS Assay for Inhibitors of the HIV-1 protein Vpr | S. pombe RE007 Vpr strain, BacTiter-Glo ATP luminescence, 24 h | Potency, µM (series often up to 92.2 µM), for the others: at the highest dose activity change, negative = less growth, usual class: inhibitors | hit rate 0.21% among 360,000; active = well fitted falling curve with a large enough effect; inconclusive = small, poorly fitted or top-dose-only effect; inactive = no such curve, though single readings can be large or run the other way; also: potency is read from the fitted curve at half-maximal effect; % is scaled to controls: 0 for no effect and ±100 for the full control effect; nearly all actives have a fitted effect of over 50% in size
#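 Fission yeast strain RE007, carrying one chromosomally integrated HIV-1 vpr copy, was seeded at OD 0.01 in PMG+AL medium with 23 nL pinned compound. After 24 h at 30 °C and 99% humidity, viability was read by BacTiter-Glo luminescence.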
# Tb PYK inh – qHTS of Trypanosoma Brucei Inhibitors. pyruvate kinase (Trypanosoma brucei), Q57TT1. TbPYK enzyme, Kinase-Glo Plus ATP luminescence, 45 min. Potency, µM (highest dose often 76.8 µM), for inactives: top-dose activity, negative = inhibition, actives largely listed as inhibitors. hit rate 0.12% among 410,000; also: potency is read from the fitted curve at half-maximal effect; % is scaled to controls: 0 for no effect and ±100 for the full control effect; nearly all actives have a fitted effect of over 50% in size
#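 TbPYK + substrate in 50 mM TEA pH 7.2, 100 mM KCl, 10 mM MgCl2, 0.05% BSA, 0.01% Tween-20; cpd pinned; ADP 130 uM final; 45 min RT; Kinase-Glo Plus 10 min; luminescence endpoint.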
# Giardia FBPA inh – qHTS Assay for Inhibitors of Fructose-1,6-bisphosphate Aldolase from Giardia Lamblia; purified Giardia FBPA; Potency, µM (doses to about 59.6 µM), for inactives: at the highest dose activity, negative = inhibition, actives largely listed as inhibitors; hit rate 0.71% among 290,000; also: potency is read from the fitted curve at half-maximal effect; % is scaled to controls: 0 for no effect and ±100 for the full control effect; nearly all actives have a fitted effect of over 55% in size
# Target sequence (A8B2U2 whole entry, looked up): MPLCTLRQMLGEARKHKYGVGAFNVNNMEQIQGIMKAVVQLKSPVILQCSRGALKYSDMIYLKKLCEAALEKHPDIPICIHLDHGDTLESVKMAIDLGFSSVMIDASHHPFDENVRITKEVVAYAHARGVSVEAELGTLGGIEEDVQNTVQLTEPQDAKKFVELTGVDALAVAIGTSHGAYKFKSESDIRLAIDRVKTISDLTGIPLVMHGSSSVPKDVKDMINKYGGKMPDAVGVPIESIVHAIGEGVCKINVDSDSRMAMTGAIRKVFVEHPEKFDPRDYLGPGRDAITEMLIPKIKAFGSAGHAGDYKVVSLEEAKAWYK
#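 40 nM FBPA preincubated 10 min at RT with compound (up to 57.5 uM final), then substrate plus GAPDH/TPI/NAD/arsenate coupling and diaphorase/resazurin added. Fluorescence read after 20 min at RT, 525/598 nm.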
# LmPK inh – qHTS Assay for Inhibitors of Leishmania Mexicana Pyruvate Kinase (LmPK) | Q27686 | purified LmPK, Kinase-Glo ATP luminescence, 1 h | Potency, µM (titrated, usually from 57.5 µM), for inactives: top-dose activity change, negative = inhibition, actives largely listed as inhibitors | hit rate 0.37% among 290,000; also: potency is read from the fitted curve at half-maximal effect; % is scaled to controls: 0 for no effect and ±100 for the full control effect
#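 In 50 mM imidazole pH 7.2 with 7 mM MgCl2, LmPK (0.1 nM) turned over PEP (0.5 mM) and ADP (0.1 mM) for 1 h at room temperature. Luciferase read-out of ATP.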
# Active calls of the source: *; ? = inconclusive; nt = no result given; [ ] = remark or other dose. This is one part of a sample in which hits are shown more often than they occur. Unless noted, calls follow the shape of the dose curve; as a rule, active = well fitted curve in the direction sought with a large enough effect; inconclusive = small, poorly fitted or top-dose-only effect, or another doubt; inactive = no such curve, though single readings can be large; an effect the other way counts as inactive or inconclusive.
SMILES,Cycloheximide cs,Shiga inhibitor,RE007 growth inh,Tb PYK inh,Giardia FBPA inh,LmPK inh
COC(=O)C(C)N1C(=O)S/C(=C/c2cc(C)n(-c3ccccn3)c2C)C1=O (centres undefined),49.9*,56.6,nt,-1.0%,?,-4.9%
O=C1C[C@@H](O)[C@@H](O)[C@H]2[C@@H]3C(=O)N(Cc4ccccc4)C(=O)[C@@H]3CC[C@H]12,nt,nt,nt,nt,1.1%[12.9 µM],nt
O=C(CSc1nc2c([nH]c3ccccc32)c(=O)n1-c1ccc(Cl)cc1)NCc1ccccc1,nt,nt,nt,1.6%,nt,nt
CSc1nc(NCc2ccccc2)c2c3c(sc2n1)CN(C)CC3,19.2*,53.0*,-16.0%,0.1%,-20.6%,3.2%
COC(=O)c1ccc(C(=O)OC)c(NC(=O)/C=C/C(=O)O)c1,10.9*,31.0,-13.2%,-7.4%,-2.0%,12.7%
O=C(c1ccco1)N1CCN(S(=O)(=O)c2cccc(C(F)(F)F)c2)CC1,4.5,27.4,2.3%,0.3%,0.2%,4.1%
COc1ccccc1Cc1nc2ccccc2nc1SCC(=O)Nc1ccccc1C(F)(F)F,nt,nt,nt,2.9%,nt,nt
N/C(=N\OC(=O)COc1cc(Cl)c(Cl)cc1Cl)c1ccccn1,39.5*,90.6*,4.9%,-1.2%,-3.5%,-5.4%
COc1ccc(N2CCN(C(=O)c3ccc4nc(N5CCC(C)CC5)sc4c3)CC2)cc1,nt,nt,nt,-2.3%,nt,nt
O=C1CCN(Cc2ccccc2)CCN1CCSc1ccccc1,41.6*,41.0*,15.9%,-4.7%,-3.1%,-1.6%
CCCCNC(=S)N/N=C/c1cccc(OCC)c1O,11.5,30.5*,0.3%,-4.0%,11.6%,-3.0%
CC1(C)Cc2ccccc2C(N/N=C/c2cccc(F)c2)=N1,1.1,-42.1,-29.4%,10.7%,-15.5%,-6.0%
O=C(O)c1ccc(COc2ccccc2Cl)cc1,28.5*,145.2*,-2.3%,-9.5%,?,-13.8%
CC(C)(CNC(=O)c1sc2cc(Cl)ccc2c1Cl)N1CCOCC1,nt,nt,-20.2%,1.2%,nt,nt
CNc1ccc(/C=C/C(=O)c2ccc(C)cc2)cc1[N+](=O)[O-],0.3,10.6,0.9%,-3.5%,-4.3%,-8.6%
COC(=O)c1ccc(Nc2nnc(-c3ccc(C)c(S(=O)(=O)N4CCN(C)CC4)c3)c3ccccc23)cc1,nt,nt,nt,-5.8%,nt,nt
Cn1nc2sc3ccccc3n2c(=O)c1=O,2.9,-1.9,-9.9%,0.6%,11.3%,1.2%
O=c1[nH]cnc2scc(-c3ccc(-c4ccccc4)cc3)c12,28.7*,46.7,13.6%,-0.5%,-0.8%,3.9%
O=C(Nc1cccc(-c2cn3ccccc3n2)c1)c1cccs1,33.7*,60.8*,21.4%,-5.2%,2.1%,-2.2%
Cn1cc(-c2nc3cnc(Oc4cccc(Cl)c4)nc3n(C3CC3)c2=O)c2ccccc21,nt,nt,nt,nt,5.5%,nt
Cc1ccc(NC(=O)NCc2c(C)nn(C)c2C)cc1Cl,26.2*,74.8*,4.8%,4.0%,-0.1%,3.0%
CC(Sc1ncccn1)C(=O)Nc1ccc2c(c1)OCO2 (centres undefined),nt,nt,6.8%,-4.4%,nt,nt
C(=N\N1CCN(Cc2ccccc2)CC1)/c1cccnc1,10.5,27.8,-16.5%,-4.8%,11.7%,-0.4%
CC1=CCC(C(=O)O)C(C(=O)Nc2ccc(-c3nc4ccc(C)cc4s3)cc2)C1 (centres undefined),53.7*,104.4*,-25.6%,-2.8%,21.8%,-0.1%
C(=Cc1nc2ccccc2o1)c1ccc2c(c1)OCO2,nt,nt,-11.2%,-15.6%,nt,nt
SMILES,Cycloheximide cs,Shiga inhibitor,RE007 growth inh,Tb PYK inh,Giardia FBPA inh,LmPK inh
COC(=O)C/C=C\[C@@H](C)[C@@H](/C=N\O[C@@H]1O[C@H](COC(C)=O)[C@@H](OC(C)=O)[C@H](OC(C)=O)[C@H]1OC(C)=O)NS(=O)(=O)c1ccc(C)cc1,nt,nt,nt,nt,-0.9%[12.9 µM],nt
CC(=O)c1cccc(NC(=O)NCc2ccccn2)c1,30.8*,49.8*,5.8%,0.4%,-2.5%,-1.7%
COc1ccccc1OCC(=O)Nc1nnc(-c2ccco2)s1,47.1*,35.3,?,-5.3%,-0.2%,3.1%
O=C(N/N=C/c1ccco1)c1ccncc1,13.2,2.8,1.1%,-6.3%,-14.2%,-5.4%
C[C@@H](C(=O)O)c1ccc(N2Cc3ccccc3C2=O)cc1,nt,nt,nt,nt,4.3%[21.7 µM],nt
CC(C)(C)C(=O)c1cn(CC(=O)NCc2ccco2)c2ccccc12,36.0*,96.3*,5.0%,-5.1%,-5.1%,0.0%
COc1cccc(NC(=O)COC(=O)c2ccco2)c1,12.2*,41.5*,-16.5%,1.3%,-1.2%,2.1%
O=C(/C=C/c1ccccc1Cl)c1ccccc(=O)c1O,64.8*,88.9*,-16.4%,-9.9%,?,-1.0%
O=C(N/N=C/c1ccc(Cl)cc1Cl)c1cccc(N2CCCC2=O)c1,15.8*,44.2,0.1%,-0.5%,nt,1.5%
Cc1ccc(-c2nnc(-c3cccs3)o2)cc1,31.4*,71.7*,20µM*,-0.3%,-0.9%,?
N/C(=N\OC(=O)c1cccc(C(F)(F)F)c1)c1cnccn1,30.3*,59.2*,20.0%,3.4%,nt,0.7%
COc1ccc(-c2cc(C(=O)N3CCCCC3)c3ccccc3n2)cc1,nt,nt,-6.7%,3.8%,nt,nt
O=C(NN=C1C2CC3CC1CC(Cl)(C3)C2)c1ccccn1,14.3*,43.1,-4.7%,1.5%,?,0.5%
CCOc1cccc(C(=O)N/N=C/c2coc3ccccc3c2=O)c1,14.7,-7.6,2.5%,-8.5%,nt,-10.1%
CCCCCCCOC(=O)C1=C(C)Nc2ncnn2C1c1cccs1 (centres undefined),-2.1,-17.4,-8.3%,-2.0%,0.1%,5.0%
COc1cc(Cl)c(C)cc1NS(=O)(=O)c1c(C)nc2sccn2c1=O,nt,nt,nt,-6.4%,nt,nt
CC(=O)Nc1cccc(NC(=O)Nc2ccc(C)c(Cl)c2)c1,29.8*,47.6*,4.7%,0.4%,-0.1%,2.2%
CC(=O)Nc1cccc(-c2cn3ccccc3n2)c1,39.1,39.5,-3.3%,5.5%,-6.9%,-2.0%
Cn1c(NCc2cccs2)nc2ccccc21,32.6*,57.2*,-4.4%,4.0%,4.9%,-5.2%
Cc1ccc(/C=C/c2nnc(-c3ccc(C)cc3)o2)cc1,1.3,32.0,-19.7%,1.8%,nt,1.8%
CC1(C)CC(=O)c2sc(NC(=O)c3ccccc3)nc2C1,33.2*,75.1*,nt,nt,-5.5%,-12.6%
CCN(CC)CCNC(=O)c1ccc(Cn2c(=O)c3cccn3c3cccnc32)cc1,nt,nt,nt,14.4%,nt,nt
CCCc1cc2c(=O)c(-c3ccccn3)c(C)oc2cc1O,11.3,38.9,-14.2%,0.6%,-1.1%,-6.1%
CN1CCN(C(=O)c2cccc(COc3cc(Cl)ccc3Cl)c2)CC1,48.0*,102.6*,-13.6%,-3.3%,3.0%,-0.3%
COc1cccc(C(=O)CC(C#N)c2ccc(F)cc2)c1 (centres undefined),11.9,25.6*,13.5%,-0.3%,-6.4%,1.5%
Cc1ccc(SCc2ccc(C(=O)Nc3nccs3)o2)cc1,38.3*,80.9*,-11.3%,3.4%,-3.4%,-9.6%

# Compound activity deposited in PubChem BioAssay by National Center for Advancing Translational Sciences (NCATS).
